The source of these data is PubChem BioAssay (EPA / NIEHS).

Calls of active or inactive are those of the source. How the source made its calls: active means hit-call score of the fitted dose curve at least 0.9, where 1 is the maximum; inactive means score below 0.9.

Sequence of Hepatocyte nuclear factor 3-beta (Homo sapiens) (Q9Y261 whole entry, looked up): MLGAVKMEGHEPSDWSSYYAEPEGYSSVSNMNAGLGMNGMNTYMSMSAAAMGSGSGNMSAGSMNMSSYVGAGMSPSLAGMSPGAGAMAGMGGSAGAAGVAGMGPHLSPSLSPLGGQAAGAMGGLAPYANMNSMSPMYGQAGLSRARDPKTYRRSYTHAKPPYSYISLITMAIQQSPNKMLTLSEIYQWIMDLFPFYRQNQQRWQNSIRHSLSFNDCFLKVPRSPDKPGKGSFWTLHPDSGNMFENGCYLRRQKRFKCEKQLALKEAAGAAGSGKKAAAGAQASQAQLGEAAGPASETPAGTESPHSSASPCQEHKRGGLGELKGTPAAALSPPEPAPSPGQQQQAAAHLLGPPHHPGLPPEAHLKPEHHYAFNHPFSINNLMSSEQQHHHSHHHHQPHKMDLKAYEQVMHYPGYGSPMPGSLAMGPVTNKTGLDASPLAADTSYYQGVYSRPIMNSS

This assay concerns the target Hepatocyte nuclear factor 3-beta (Homo sapiens) (UniProt Q9Y261). Nature of the assay: ATG_FoxA2_CIS: Attagene CIS-FACTORIAL HepG2 Assay for human Forkhead box A2 (FOXA2) (AID 2282942). Particulars: HepG2 cis-reporter transcription factor activity, 24 h; actives raise or lower the signal. The protocol: ATG_CIS is a cell-based, multiplexed-readout assay that uses HepG2, a human liver cell line, with measurements taken at 24 hours after chemical dosing in a 24-well plate.ATG_FoxA2_CIS is one of 52 assay component(s) measured or calculated from the ATG_CIS assay. It is designed to make measurements of mRNA induction, a form of inducible reporter, as detected with fluorescence intensity signals by Reverse transcription polymerase chain reaction (RT-PCR) and Capillary electrophoresis technology.Data from the assay component ATG_FoxA2_CIS was analyzed into 1 assay endpoint. This assay endpoint, ATG_FoxA2_CIS, was analyzed with bidirectional fitting relative to DMSO as the negative control and baseline of activity. Using a type of inducible reporter, measures of mRNA for gain or loss-of-signal activity can be used to understand the reporter gene at the transcription factor-level as they relate to the gene FOXA2. Furthermore, this assay endpoint can be referred to as a primary readout, because this assay has produced multiple assay endpoints where this one serves a reporter gene function. To generalize the intended target to other relatable targets, this assay endpoint is annotated to the dna binding intended target family, where the subfamily is forkhead box protein.
Human liver HepG2 cells are transiently transfected with multiple reporter transcription units (MRTUs) in 6-well plates using FuGene 6 reagent (Roche; 3 ml FuGene/1 mg DNA). The MRTU constructs are regulated by a cis-regulating element (promoter). […] A major difference between the CIS and TRANS system is that in CIS activities of endogenous TFs are measured, whereas the TRANS assay evaluates changes in activities of exogenous, chimeric NR-Gal4 proteins. […] At the end of 24 hour incubation, total RNA was isolated using TriZol reagent (Invitrogen). The isolated RNA is then reverse-transcribed using oligo(dT) primer and Mo-MLV reverse transcriptase (Invitrogen) with DNAse I (Ambion) treatment for 30 min. The one-tenth of the produced cDNA was amplified by PCR using Taq DNA polymerase (Invitrogen) and two reporter sequence-specific primers. The PCR products were fluorescently labeled by primer extension with 6-arboxyfluorescein (6-FAM) 5'-labeled reporter sequence-specific primer (2 min at 95 C, 20 s at 68 C and 10 min at 72 C) and these products were digested with 5U of HpaI (New England Biolabs) for 2h at 37 C. The fragments were purified using Qiaquick PCR columns (Qiagen), analyzed on an ABI 3130xL genetic analyzer (Applied Biosystems) with peak positions identified by using a set of X-rhodamine (ROX)-labeled MapMarker1000 molecular weight standards (BioVentures). The raw capillary electrophoresis data was processed using Attagraph software (Attagene).
Turning to `COC(=O)COc1ccc(Cl)cc1Cl`, the call was inactive.

With `O=[N+]([O-])c1cc(C(F)(F)F)c(Cl)c([N+](=O)[O-])c1Cl`, the compound was classed as inactive. With `ClCC(Cl)Cl`, the compound was called inactive. The same measure, in the same setting: the result for `Cl/C=C\CCl` reads “inactive”; that for `CCCC=NO`, “inactive”; that for `CCC1CCC(=O)O1` (stereo not given), “inactive”. On the same count and under the same terms, the result for `C=Cc1cccc(CCl)c1` reads “inactive”; that for `CC1(C)[C@H](C(=O)O[C@H](C#N)c2cccc(Oc3ccccc3)c2)[C@@H]1C=C(Br)Br`, “inactive”.

Consider `Oc1ccc(C2(c3ccc(O)cc3)c3ccccc3-c3ccccc32)cc1`, for which the compound was called inactive. Same read-out and setting: the result for `CC1(C)CC(=O)CC(C)(C)N1[O]` reads “inactive”; that for `CC(C)[C@@H](C(=O)O[C@@H](C#N)c1cccc(Oc2ccccc2)c1)c1ccc(Cl)cc1`, “inactive”. Same read-out and setting: the result for `CC(C)(C)C(=O)CCl` reads “inactive”. `Nc1ccccc1C(=O)OCCc1ccccc1`: the AC50 was 14.6 µM (active). Turning to `CC(C)(C)C(O)C(Oc1ccc(-c2ccccc2)cc1)n1cncn1` (stereo not given), the call was inactive. Turning to `N#Cc1cccc(C#N)c1`, the compound was classed as inactive. With `O=C(O)COc1ccccc1`, the compound was classed as inactive. Same read-out and setting: the result for `CCCCCCC1CCOC1=O` (stereo not given) reads “inactive”; that for `O=C1Nc2ccc(Cl)cc2C(c2ccccc2)=NC1O` (stereo not given), “inactive”. Still for that read-out and setting: the result for `NNc1ccccc1` reads “inactive”; that for `C[N+](=O)[O-]`, “inactive”; that for `Nc1ccccc1`, “inactive”.

With `O=C(CCl)c1ccccc1`, the outcome was inactive. The same measure, in the same setting: under `C=CCc1ccc(OC(=O)Cc2ccccc2)c(OC)c1` stands “inactive”. As to `c1ccc(Nc2ccc3ccccc3c2)cc1`, the compound was classed as inactive. As to `CCC(C)c1cc([N+](=O)[O-])cc([N+](=O)[O-])c1OC(=O)C=C(C)C` (stereo not given), the compound was called inactive. Same read-out and setting: the result for `CC[N+](=O)[O-]` reads “inactive”; that for `O=C(O)c1cc[c]([Hg][Cl])cc1`, “inactive”. On the same count and under the same terms, the result for `C[N+](C)(C)CC(=O)O` reads “inactive”; that for `O=C(CCN1CC1)OCC(CO)(COC(=O)CCN1CC1)COC(=O)CCN1CC1`, “inactive”. Same read-out and setting: under `O=C(NCNC(=O)NC1C(=O)NC(=O)N1CO)NC1C(=O)NC(=O)N1CO` (stereo not given) stands “inactive”. `CCOC(=O)COc1ccc(Cl)cc1Cl`: the compound was called inactive.

In the case of `Nc1ccc([N+](=O)[O-])cc1N`, the result was inactive. Still for that read-out and setting: under `CC(Cc1ccc(C(C)(C)C)cc1)CN1C[C@@H](C)O[C@@H](C)C1` (stereo not given in full) stands “inactive”; under `CC(C)CCCCCCCOP(=O)(Oc1ccccc1)Oc1ccccc1`, “inactive”. Still for that read-out and setting: the result for `CC(C)COP(=O)(OCC(C)C)OCC(C)C` reads “inactive”.

`Cc1ccc(OP(=O)(Oc2ccc(C)cc2)Oc2ccc(C)cc2)cc1` (tested in a mixture with another compound): the call was inactive. As to `O=P(O)(Oc1ccccc1)Oc1ccccc1`, the compound was classed as inactive. For the compound `COc1ncc(F)c2nc(S(=O)(=O)Nc3c(F)cccc3F)nn12`, the compound was called inactive. On the same count and under the same terms, under `O=[N+]([O-])O.O=[N+]([O-])O.[Cd]` stands “inactive”; under `S=c1[nH]c2ccccc2[nH]1`, “inactive”.

The term AC50 denotes the concentration at which the activity in the assay is half-maximal.
